Screen size: about 320,000 compounds; about 7,600 (2.4%) were called active. Where a call stands in place of a potency, no number is given. Not shown: some 3% with an inconclusive outcome. The call rests on the fitted dose curve; in most records, active means well fitted activation curve with a large enough effect; inconclusive means small, poorly fitted or top-dose-only effect; inactive means no such curve, though single readings can be large or run the other way. Only a selection was taken, and actives are over-represented in it overall.
Test: qHTS Assay for NPC1 Promoter Activators; further: nearly all actives have a fitted effect of over 60% in size
Details: Huh7 NPC1 promoter luciferase reporter, 24 h; series mostly up to 9.22 µM
Source text: NIH Chemical Genomics Center [NCGC] NIH Molecular Libraries Probe Production centers Network [MLPCN] MLPCN Grant: MH089375-01A1 Assay Submitter (PI): Yiannis A. Ioannou NCGC Assay Overview: Niemann Pick Type C (NPC) is a rare neurodegenerative lipidosis that is characterized by lipid storage in the endosomal/lysosomal system. Treatment modalities for this devastating disease are currently non-existent due to the severe obstacles associated with accessing the central nervous system with proteins or genes. The majority of mutations causing NPC disease are missense mutations that are distributed throughout the length of the NPC1 protein, with the most prevalent being the I1061T allele. Although NPC1 mutant proteins may be functional, they are typically trapped in the ER due to misfolding. […] We have developed and optimized a cell based luciferase reporter assay in 1536 well format for the identification of up-regulators of the mutant NPC1 promoter.
The NPC1 promoter is cloned in front of the luciferase reporter gene, therefore NPC promoter activation results in luciferase expression. Frozen stock of the NPC1 promoter transfected Huh7 cells were obtained from the laboratory of Dr. Yiannis Ioannou (The Mount Sinai School of Medicine, New York, NY). Cells were propagated and maintained at NCGC in medium containing RPMI-1640 supplemented with 10% FBS, 2mM L-glutamine, and 50ug/ml penicillin/streptomycin. Cells were harvested in and plated for assays in OP-MEM I reduced-serum medium supplemented with 10% FBS. The Amplite luciferase reporter gene assay kit was purchased from ABD Bioquest and prepared/stored according to manufacturers recommendations. qHTS Assay Setup: 1.#Dispensed 5ul of Huh7 cells stably expressing NPC1-luciferase at a density of 1500 cells per well 1536-well plates. 2.#Incubate cells at 37C, 5% CO2, and 95% humidity for 2 hours. 3.#Transferred 23nl per well of compound in DMSO solution. 4.#Incubated at 37C, 5% CO2, and 95% humidity for 24 hours. 5.#Dispensed 3ul per well of Amplite reagent(ABD Bioquest) per well. 6.#Incubate at ambient for 10 minutes. 7.#Read using the luminescence protocol on the ViewLux plate reader (Perkin Elmer).
For `CC(C)(Oc1ccc(Cl)cc1)C(=O)OCC(=O)NCCc1ccc(S(N)(=O)=O)cc1`, the Potency was “inactive”.
In the case of `Cc1ccc2c(c1)C1CN(C)CCC1N2S(=O)(=O)c1cccc(F)c1` (stereo not drawn), the Potency is reported as “inactive”.
With `O=C(Nc1cccc2cccnc12)c1cccc(Cl)c1` the Potency was “inactive”.
With `COc1cccc(NC(=O)CN(C)C(=O)c2cc(C3CC3)nn2-c2ccccc2)c1` the Potency was “inactive”.
For `COc1cccc(COc2ccc(N(C)S(=O)(=O)c3ccccc3)cc2)c1`, the Potency was “inactive”.
With `CCCC(NC(=O)c1ccco1)c1nc2ccccc2[nH]1` (stereo not drawn) the Potency was “inactive”.
With `Cc1ccc(NC(=O)c2cccc(S(=O)(=O)N3CCCc4ccccc43)c2)nc1` the Potency was “inactive”.
With `CC(=O)NCc1ccc(-c2csc(NC(=O)CCCc3nc4ccccc4c(=O)[nH]3)n2)cc1` the Potency was “inactive”.
With `CC(=NCc1ccco1)c1c(C(F)(F)F)[nH]n(-c2nc3ccccc3s2)c1=O` the Potency was 2240 nM (active).
In the case of `CN(CC(=O)Nc1ccc(F)c(F)c1F)C(=O)Cn1cnc2c1c(=O)n(C)c(=O)n2C`, the Potency is reported as “inactive”.
With `CCN(C(=O)CSc1ncnc2c1cnn2-c1ccccc1)C1CCS(=O)(=O)C1` (stereo not drawn) the Potency was “inactive”.
For `COc1cccc(NC(=O)CN(C)C(=O)/C=C/c2cn(-c3ccccc3)nc2-c2cccs2)c1`, the Potency was “inactive”.
For `O=C(O)c1ccc(N=NN2CCOCC2)cc1`, the Potency was “inactive”.
For `O=C(COC(=O)c1cc(=O)[nH]c2ccccc12)NCc1cccc(Cl)c1`, the Potency was “inactive”.
For `O=C(C(=O)N1CCc2ccccc2C1)N1CCc2ccccc2C1`, the Potency was “inactive”.
For `Cc1cc2c(=O)n(C)c(SCC(=O)c3cc4ccccc4o3)nc2s1`, the Potency was “inactive”.
For `NS(=O)(=O)c1ccc2nc(NC(=O)CS(=O)(=O)c3ccc(F)cc3)sc2c1`, the Potency was “inactive”.
In the case of `Cc1ccc(NC(=O)c2csc3c2CCCC3)cc1`, the Potency is reported as 2820 nM (active).
In the case of `O=C(Nc1ccc2c(c1)OCO2)c1ccc(N2C(=O)c3ccccc3C2=O)cc1`, the Potency is reported as “inactive”.
With `CC(C(=O)Nc1ccc(S(=O)(=O)N2CCCC2)cc1)N(C)Cc1ccc(F)cc1` (stereo not drawn) the Potency was “inactive”.
In the case of `CSc1ccccc1OCc1cc(C(=O)N2C[C@H]3CC[C@H]2C3)no1`, the Potency is reported as 2820 nM (active).
With `CO[C@H]1[C@@H]2C=CO[C@@H](O[C@H]3O[C@@H](CO)[C@H](O)[C@@H](O)[C@@H]3O)[C@@H]2[C@@]2(CO)O[C@@H]12` the Potency was “inactive”.
For `CC(=O)c1cccc(S(=O)(=O)N2CCC(n3nnc4cc(F)ccc43)CC2)c1`, the Potency was “inactive”.
In the case of `CC(NC(=O)COC(=O)c1ccc2c(c1)OCO2)c1ccccc1` (stereo not drawn), the Potency is reported as “inactive”.
With `COc1ccc(CN2CCN(C(=O)c3cc(C4CC4)nn3-c3ccccc3)CC2)cc1F` the Potency was “inactive”.
For `CCN(c1ccccc1)S(=O)(=O)c1ccc(OCC(=O)N2CCCC2)cc1`, the Potency was “inactive”.
In the case of `CC(C)Sc1ncnc2c1cnn2-c1ccccc1`, the Potency is reported as 3550 nM (active).
With `Cc1ccnc(-n2sc3ccccc3c2=O)n1` the Potency was “inactive”.
For `COc1ccc(C)cc1NC(=O)CCCN1C(=O)NC(C)(C)C1=O`, the Potency was “inactive”.
For `CC(C)CNC(=O)C(=O)Nc1ccc(N(C)C)cc1`, the Potency was 3980 nM (active).
With `CCN(CC)CCN1C(=O)C(=O)/C(=C(/O)c2cnn(-c3ccccc3)c2C)C1c1cccs1` (stereo not drawn) the Potency was 3980 nM (active).
For `O=C(c1cnn2ccccc12)N1CCc2ccccc21`, the Potency was 3160 nM (active).
With `CS(=O)(=O)c1ccc2nc(NC(=O)c3ccc(Cl)nc3)sc2c1` the Potency was “inactive”.
In the case of `O=C(CSC(=S)N1CCOCC1)c1cc(Br)cc(Br)c1O`, the Potency is reported as “inactive”.
In the case of `Cc1ccc(-n2c(C)cc(C(=O)CSc3nnc4ccccn34)c2C)cc1`, the Potency is reported as 891 nM (active).
With `NS(=O)(=O)c1ccc2nc(NC(=O)C3=COCCO3)sc2c1` the Potency was 1780 nM (active).
With `COCCNc1nnc(SCC(=O)NNC(=O)c2ccco2)s1` the Potency was “inactive”.
In the case of `CCCN(CC(=O)Nc1ccccc1C)C(=O)c1ccc2[nH]c3c(c2c1)CC(C)CC3` (stereo not drawn), the Potency is reported as “inactive”.
With `Cc1cc(C(=O)COc2ccc(Br)cc2F)c(C)n1C1CC1` the Potency was “inactive”.
In the case of `O=C(NCc1cccnc1)c1nc(-c2cccs2)no1`, the Potency is reported as “inactive”.
In the case of `CCOc1ccc(C(C)NC(=O)CN2C(=O)NC3(CCCCC3)C2=O)cc1OCC` (stereo not drawn), the Potency is reported as “inactive”.
With `COCCn1cnnc1SCC(=O)Nc1cccc(S(=O)(=O)N2CCCCC2)c1` the Potency was “inactive”.
With `Cc1ccc(S(=O)(=O)N(C)C)cc1NC(=O)C(C)OC(=O)c1ccc2ccccc2n1` (stereo not drawn) the Potency was “inactive”.
For `O=C1C=C(c2cccc(Cl)c2O)C[C@@H](c2ccc(F)cc2)C1`, the Potency was “inactive”.
With `CC(=O)c1ccc(NC(=O)c2cc(-c3cccs3)on2)cc1` the Potency was “inactive”.
In the case of `CC(=O)Nc1ccc(S(=O)(=O)N2CCn3cccc3C2C)cc1` (stereo not drawn), the Potency is reported as “inactive”.
In the case of `O=C(CCNC(=O)c1ccc(Cl)cc1)NC1CCCc2ccccc21` (stereo not drawn), the Potency is reported as “inactive”.
For `O=C(NNC(=O)c1cc(S(=O)(=O)N2CCCCC2)ccc1Cl)c1ccccc1O`, the Potency was “inactive”.
With `O=C(CN1CCN(c2ccc(Cl)cc2)CC1)N1CCCC1` the Potency was “inactive”.
For `O=C(Nc1nc2ccc([N+](=O)[O-])cc2s1)c1ccncc1`, the Potency was 1410 nM (active).
For `CSc1ncccc1C(=O)NC1CCCCCC1`, the Potency was “inactive”.
For `O=C(Nc1ccccc1)c1nnsc1S(=O)(=O)c1ccc(Cl)cc1`, the Potency was “inactive”.
With `COc1ccc(C(=O)Nc2nc(-c3ccc(S(=O)(=O)N4CCOCC4)cc3)cs2)cc1` the Potency was “inactive”.

Source: PubChem BioAssay AID485313 (National Center for Advancing Translational Sciences (NCATS), 2010)
Potency means the concentration at half of the fitted maximal effect.
